Where “and” joins values, the source holds several entries; their conditions need not be identical. Equal values may be shown once. The campaign covered roughly 75,000 compounds. About 5,700 (7.6%) were called active. About 7% were inconclusive and are not listed. The call rests on the fitted dose curve; in most records, active means well fitted inhibition curve with a large enough effect; inconclusive means small, poorly fitted or top-dose-only effect; inactive means no such curve, though single readings can be large or run the other way. For the sample, actives were picked, then their nearest neighbours and some compounds at random.
Molecular target: 3-hydroxyacyl-CoA dehydrogenase type-2 (Homo sapiens) (UniProt Q99714)
Assay: qHTS Assay for Inhibitors of HSD17B4, hydroxysteroid (17-beta) dehydrogenase 4;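 further: the protocol describes HADH2 (HSD17B10) and not the HSD17B4 of the title; nearly all actives have a fitted effect of over 70% in size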
Details: recombinant HSD17B10, NADH fluorescence kinetic; series mostly up to 57.1 µM
Outline: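 His-tagged E. coli-expressed HADH2 at 20 nM in 100 mM Tris-HCl pH 9.0 with 0.01 % Tween-20, preincubated 15 min with compound at room temperature. Reaction with 1 mM NAD+ and 90 uM beta-hydroxybutyryl coenzyme A; NADH fluorescence (360/450 nm) read kinetically over 4 min, last minus first point.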
On the % scale 0 is the no-effect control and ±100 the full control effect; potency means the concentration at half of the fitted maximal effect.

Potency, active:
COCCn1c(=O)c(-c2ccccc2)nc2cnc(N3CCOCC3)nc21 20 µM
C=CCn1c(N)c(S(=O)(=O)c2cccs2)c2nc3ccccc3nc21 25.1 µM
CCc1cc(=O)oc2cc(C)cc(OC(C)C(=O)O)c12 (configuration not stated) 31.6 µM
COc1ccc(N2C(=O)c3cccc4cccc(c34)C2=O)nn1 31.6 µM
O=C1CC2(CCCCC2)Oc2ccc(OCC(=O)N3CCOCC3)cc21 31.6 µM
CCCn1c(-c2ccc(F)cc2)nc2c(NCC3CCCN3CC)nc(C)nc21 (configuration not stated) 31.6 µM
Cc1cc(C)c2nc(N3CCCC3)c(C#N)cc2c1 31.6 µM
CCC1(C)Cc2c(sc3nc4n(c(=O)c23)CCCS4)CO1 (configuration not stated) 31.6 µM
CN(C)CCCNC(=O)c1ccc2[nH]c3ccccc3c2c1 20 µM
Cc1ccc2c(c1)c1ncn(CCC3=CCCCC3)c(=O)c1n2C 31.6 µM
CCOC(=O)c1nc(-c2ccc3c(c2)OCO3)[nH]c1C 20 µM
Cn1nc(-c2ccc(Cl)cc2)c2cc(C(=O)NCc3ccco3)sc21 31.6 µM
CCOC(=O)c1c(NC(=O)c2ccc(Br)o2)sc2c1CCCC2 25.1 µM
CCOC(=O)c1cc(-c2ccc(Cl)s2)nc2c1c(C)nn2C 31.6 µM
Cc1nc2c(C(=O)NCc3ccc4c(c3)OCO4)c[nH]n2c(=O)c1Cc1ccccc1F 31.6 µM
O=c1c(O)c(-c2ccc(O)cc2)oc2ccccc12 25.1 µM
COc1cc2c(cc1NC(=O)CN1CCN(S(=O)(=O)c3ccc(F)cc3)CC1)oc1ccccc12 3.16 µM
CCOc1ccc2[nH]c(=O)c(CN(CCCO)C(C)=O)cc2c1 31.6 µM
Cc1c(C(=O)OCC(=O)N(CCC#N)c2ccccc2)oc2c1ccc1ccccc12 31.6 µM

Potency, inactive:
Cc1occc1C(=O)Nc1nnc(C2CCCCC2)s1
Cc1nnc(SCC(=O)NCc2ccccc2)s1
Cn1c2c(c(=O)n(C)c1=O)C1c3ccccc3OCC1C(C)(C)O2 (configuration not stated)
CCCC[C@@H]1C[C@H]1C(NC(=O)c1ccc(-c2ccccc2)cc1)c1ccc(-c2ccccc2)cc1 (some centres not stated)
CCN1C(=O)C(C(=O)NC(C)c2ccccc2)C2CC1(C)Oc1ccccc12 (configuration not stated)
COc1ccc(CN(C(=O)c2cccs2)c2nccs2)cc1OC
Cn1c(=O)cc(SCC(=O)N2CCCC2)c2cc(Cl)ccc21
C#CCNc1nc(C(C)C)nc2c1nnn2Cc1ccccc1F
CCS(=O)(=O)N1CCCC(C(=O)NCc2ccc(C)cc2)C1 (configuration not stated)
Cn1c(=O)n(CCc2ccccc2)c(=O)c2c1nc1n2CCCN1c1ccccc1
Cc1nc2cnc(Nc3ccccc3)nc2n(Cc2ccc(F)cc2)c1=O
O=c1[nH]nc(Cc2ccccn2)c2ccccc12
CCC(CCC(C)C1CCC2C3CC=C4CC(O)CC[C@@]4(C)C3CC[C@@]12C)C(C)C (some centres not stated)
COc1ccccc1CCn1c(=O)c(-c2cn(C)c3ccccc23)nc2cncnc21
O=C(Nc1cccc(F)c1)N1CC2(CCN(C(=O)c3cnccn3)CC2)C1
CCOC(=O)C1C(=O)NC(N2CCN(c3ccccc3)CC2)=NC1c1ccco1 (configuration not stated)
Cc1cc(C)nc(N2C(=O)CC(Cc3ccccc3)C2=O)n1 (configuration not stated)
CC1=C2C(=O)OC(c3ccoc3)C2(C)CCC1 (configuration not stated)
CCn1c(NCCc2ccc(OC)c(OC)c2)nc2c1c(=O)n(C)c(=O)n2C
CNC(=O)c1c(NC(=O)c2ccc(S(=O)(=O)N3CCOCC3)cc2)sc2c1CCC2
COC(=O)c1cc(S(=O)(=O)NC2CCN(Cc3ccccc3)CC2)cn1C
Cc1cc(C)nc(NC(=O)Nc2ccccc2C(F)(F)F)n1
CC(=O)c1cc2c(cc1N)OCO2
Cn1nnc2cc(C(=O)NCCC3=CCCCC3)ccc21
COc1ccc(-c2noc(COc3ccc(Cl)c(C)c3)n2)cc1
COC(=O)c1ccc(S(=O)(=O)c2ccc(C(=O)OC)s2)s1
CC(C)CCn1c(CN(C)Cc2ccccc2)nc2c1c(=O)n(C)c(=O)n2C
COC(=O)c1ccc(N(CC(=O)NC2CCCC2)C(=O)CNC(=O)c2ccco2)cc1
O=C(COC(=O)c1ccccc1C(=O)c1ccccc1)c1ccco1
O=C(Nc1cccc(F)c1)c1ccc(S(=O)(=O)N2CCCC2)cc1
CC1CCCN(C(=O)c2ccc3c(c2)C(=O)N(CCC2=CCCCC2)C3=O)C1 (configuration not stated)
CC1=C(C(=O)Nc2ccc(Cl)cc2)C(c2ccco2)NC(=O)N1 (configuration not stated)
Cc1noc(/C=C/N(C)C)c1S(=O)(=O)N1CCCC(C(=O)NCc2ccco2)C1 (configuration not stated)
CC(N)=NCc1cccc(CN)c1
COc1ccc(Br)cc1S(=O)(=O)N1CCN=C1C
O=C(O)C1C2C=CC(C2)C1C(=O)N1CCN(CCO)CC1 (configuration not stated)
Cc1cc2nc(-c3ccc(NC(=O)c4cccnc4)cc3)oc2cc1C
CS(=O)(=O)N1CCC[C@@]2(CCN(c3ccncc3)C2)C1
CC1(C)CC(=O)NC=C(c2ccccc2)C1
CCC(C)(C)N=C(NC#N)Nc1cccnc1
O=C(c1ccc(F)cc1)C1CCN(CCCCc2ccccc2)CC1
O=C(c1cn(-c2ccccc2)nc1-c1cccnc1)N1CCCCC1
COC(=O)CCCCCN1C(=O)NC(c2ccc(-c3ccccc3)cc2)C(C(=O)OCc2ccccc2)=C1C (configuration not stated)
COc1cc(-c2nn3c(-c4cccc(C)c4)nnc3s2)cc(OC)c1OC
Cn1c(=O)n(C)c(=O)n(CC(=O)N2CCCCC2)c1=O
O=c1c(CCc2ccccc2)nc2cncnc2n1C1CC1
CCOC(=O)C1CCCN(C(=O)CN(c2ccc(OC)cc2)S(=O)(=O)c2c(C)noc2C)C1 (configuration not stated)
C=CCn1c(COc2ccccc2)nnc1SCC(=O)NCC(=O)OCC
Nc1ncnc2c1ncn2C1CC(O)C(CO)O1 (configuration not stated)
C=C(C)C1CC=C(CO)CC1 (configuration not stated)
N#Cc1nc(COc2ccc(Cl)cc2)oc1N1CCCC1
C=CCOC(=O)COCCC(C)C
Cc1ccccc1NC(=O)c1ccccc1
Cc1ccc(S(=O)(=O)NCc2nc3ccccc3c(=O)n2N)cc1
CC(C)OC(=O)CN1C(=O)c2ccccc2C1=O
CCOc1ccc2cc(C#N)c(SCC(=O)OC)nc2c1
O=C(Nc1cccnc1)c1ccc2c(c1)OCO2
COC(=O)Cc1nc2ccccc2[nH]1
CC(C)NC(=O)N1CC[C@@]2(CCCN(C(=O)c3ccco3)C2)C1
CCCN1C(=O)C(NC(C)=O)c2cc(OC)ccc21 (configuration not stated)
O=C(COc1ccc2oc3c(c2c1)CCCC3)Nc1ccccn1
COC(=O)[C@@]1(Cc2ccccc2)[C@H]2c3cc(C(=O)N4CCCC4)n(Cc4ccc(C)o4)c3C[C@H]2CN1C(=O)c1ccccc1
Cn1cc(-c2nc3cnc(N4CCNCC4)nc3n(CCc3ccccc3)c2=O)c2ccccc21
COC(=O)c1ccc(/C=N\n2c(C)nnc2C)cc1
O=c1cc(CSc2ccc(Cl)cc2)nc(N2CCOCC2)[nH]1
CC(=O)NC1=NC(=O)CS1
COc1ccc(-n2nnc3c(=O)n(CC(=O)OCc4ccccc4)cnc32)cc1
CCOC(=O)CSc1nnc(CNC(=O)c2cccs2)n1-c1cc(OC)ccc1OC
O=c1[nH]c(-c2cccs2)nc2ccccc12
O=C(CCn1c(=S)[nH]c2ccccc2c1=O)NCCCN1CCCC1=O
CCNCCCNCCCNCCCNCC
COC(=O)c1ccccc1NC(=O)c1cncc(Br)c1
CCOC(=O)c1ccc(N2C(=O)CC(N3CC(C)OC(C)C3)C2=O)cc1 (configuration not stated)
COc1ccc(CCNC(=O)c2ccco2)cc1
O=C(Nc1cccc(C(=O)N2CCCC2)c1)c1ccccc1
COc1cccc(Cn2c(=O)c(C)nc3cnc(Oc4ccccc4)nc32)c1
CC(C)(C)c1nc(NCC2CCCO2)c2nnn(Cc3ccccc3)c2n1 (configuration not stated)
O=C(CSc1nnc(-c2ccc(NS(=O)(=O)c3ccccc3)cc2)o1)NCC1CCCO1 (configuration not stated)
Cc1ccc(-n2ncc3c(N4CCN(c5ccc(F)cc5)CC4)ncnc32)c(C)c1
COCCn1c(CN2CCC(Cc3ccccc3)CC2)nc2c1c(=O)n(C)c(=O)n2C

Activity change, negative = inhibition, inactive:
COc1ccc(/C=C/NC(=O)Cc2ccc(OC)c(OC)c2)cc1 -1.94% [at 11.4 µM] and 1.41% [at 11.4 µM]
CO[C@H]1COC(=O)C/C=C\[C@H](C)COC(=O)[C@@H](OCc2ccccc2)/C=C\[C@@H]1C -3.84% [at 11.4 µM]
COC(=O)[C@@H]1CC[C@H](C)[C@@H](c2ccc(C)cc2)N1C(=O)c1ccc(/C=N\OC[C@@H](O)COCc2ccco2)cc1 -1.91% [at 11.4 µM]
